Structures are written as SMILES. Results filed as inconclusive are left out. Where a call stands in place of a potency, no number is given. A number with no mark means an inactive call. Calls of active or inactive are those of the source. Calls come from the whole dose curve; as a rule, active = well fitted inhibition curve with a large enough effect; inconclusive = small, poorly fitted or top-dose-only effect; inactive = flat fitted curve, though single readings scatter.
Potency is the fitted concentration of half-maximal effect.

The target in the experiment is Phospholipid hydroperoxide glutathione peroxidase GPX4 (Homo sapiens) (UniProt P36969). In words: Primary qHTS Assay for Inhibitors of Recombinant Selenoprotein Glutathione Peroxidase 4 (GPX4) (AID 1845192). Note: nearly all actives have a fitted effect of over 65% in size. The note with it: recombinant GPX4, GR-coupled NADPH fluorescence, 15 min; series mostly up to 50 µM; activity change, negative = inhibition: at the top concentration. The text has this: Assay Provider: Elias S.J. Arner MD PhD.
Phospholipid hydroperoxide glutathione peroxidase GPX4 (Homo sapiens), sequence (P36969 whole entry, looked up): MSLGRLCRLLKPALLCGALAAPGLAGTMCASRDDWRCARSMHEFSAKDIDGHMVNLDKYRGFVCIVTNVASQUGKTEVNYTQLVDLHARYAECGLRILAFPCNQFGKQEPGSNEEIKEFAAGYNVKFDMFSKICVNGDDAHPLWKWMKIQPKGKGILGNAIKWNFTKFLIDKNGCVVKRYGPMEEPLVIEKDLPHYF
Department of Medical Biochemistry and Biophysics
Karolinska Institutet, Solna, Stockholm, Sweden
Selenoprotein glutathione peroxidases (GPX), like the ubiquitously expressed GPX1 and the ferroptosis modulator GPX4, enact their antioxidant activities by reducing hydroperoxides using glutathione. […] GPX1 and GPX4 inhibitors have thus shown promise as anti-cancer agents. Existing inhibitors are often promiscuous, or modulate GPX activity only indirectly, so novel direct inhibitors identified through screening against GPX1 and GPX4 could be valuable. Here, we developed optimized glutathione reductase (GR)-coupled GPX assays for the biochemical high-throughput screen (HTS) of almost 12,000 compounds with known mechanisms of action. Initial hits were triaged using a GR counter-screen, assessed for isoform specificity using a separate GPX2 assay, and were assessed for general selenocysteine-targeting activity using a thioredoxin reductase (TXNRD1) assay. With this suite of assays, we identified novel GPX1/GPX2- and GPX4-specific inhibitors and can here present a validated pipeline for future discovery research for selenoprotein-targeting agents.
SEQUENCE No. (e.g., 1, 2, 3, etc.); […] (e.g., Cells, Incubation, Reagent, etc.); VALUE; DESCRIPTION.
1; Reagent 1; 3 uL; 333.33 nM GPx4 enzyme or no enzyme control in 1536-well, black, solid Greiner assay plate.
2; Compound; 25 nL; Kalypsis pin tool (Wako USA) equipped with a 1536-well pin head.
3; Incubation; 30 min; room temperature.
4; Reagent 2; 1 uL; 500 nM GR, 5 mM GSH, 2.5 mM NADPH solution
5; Reagent 3; 1 uL; 2.5 mM CHP in 50% EtOH.
6; Detection; Fluorescence; ViewLux microplate reader, excitation 340 nm and emission 450 nm.
7; Incubation; 15 min; room temperature.
8; Detection; Fluorescence; ViewLux microplate reader, excitation 340 nm and emission 450 nm.
NOTES (numbers refer to Sequence numbers above)
1. 3 µL of 333.33 nM GPX4 and 0.016% BSA in assay buffer (50 mM Tris-HCl, 2 mM EDTA (pH 7.5), 150 mM NaCl) was added to columns 3-48 of 1536-well plates using a BioRAPTR Flying Reagent Dispenser (Let's Go Robotics (LGR), Carlsbad, CA). A no-enzyme control (0.01% BSA in TES assay buffer) was added to columns 1-2.
2. 25 nL, library and DMSO controls were added to each well with a pin tool (Kalypsys).
3. The assay plates were incubated for 30 minutes at room temperature.
4. 1 µL of master mix (500 nM glutathione reductase (GR), 5 mM reduced glutathione (GSH), 2.5 mM NADPH in assay buffer) was added.
5. 1 µL of cumene hydroperoxide (CHP) ([2.5 mM] in 50% EtOH) was then added within 5 minutes to initiate the reaction. Final concentrations were: 200 nM GPX4, 1 mM GSH, 0.5 mM CHP, 0.5 mM NADPH, 100 nM GR, 0.01% BSA.
6. Initial fluorescence readout (t=0) at 340/450 nm was measured using a ViewLux multimodal detector (PerkinElmer, Waltham, MA).
8. Endpoint fluorescence readout (t=15) at 340/450 nm was measured 15 min after room temperature incubation.
On the technique in general: Quantitative high-throughput screening tests each substance at several concentrations.
Consider `O=C1CC[C@@]2(O)[C@H]3Cc4ccc(O)c5c4[C@@]2(CCN3CC2CC2)[C@H]1O5`, for which the Potency entry was “inactive”.

On to `CCCN1CCC[C@@H]2Cc3nc(N)ncc3C[C@H]21`, for which the outcome was inactive. Consider `O=c1[nH]c2ccccc2n1C1CCN(CCCC(c2ccc(F)cc2)c2ccc(F)cc2)CC1`, for which the Potency entry is “inactive”. The same measure, in the same setting: the value for `COC[C@H]1OC(=O)c2coc3c2[C@@]1(C)C1=C(C3=O)C2CCC(=O)[C@@]2(C)C[C@H]1OC(C)=O` (stereo not given in full) was “inactive”; that for `Clc1ccc(COC(Cn2ccnc2)c2ccc(Cl)cc2Cl)cc1` (stereo not given) was “inactive”.

For `N#CC(C#N)=Cc1ccc(O)c(O)c1`, the outcome was inactive. On the same count and under the same terms, the value for `CC(=O)[C@H]1CC[C@H]2[C@@H]3CC[C@H]4C[C@H](O)CC[C@]4(C)[C@H]3C(=O)C[C@]12C` was “inactive”. On to `N[C@@H]1C[C@H]1c1ccccc1`, for which the Potency result was “inactive”. On to `CC[C@@H](CO)NC(=O)[C@@H]1C=C2c3cccc4[nH]cc(c34)C[C@H]2N(C)C1`, for which the Potency result is “inactive”. Regarding `CCN(CC)C(=O)N[C@@H]1C=C2c3cccc4[nH]cc(c34)C[C@@H]2N(C)C1`, the “activity change, negative = inhibition” value is 3.6%.

Regarding `Cc1cc(SCc2sc(-c3ccc(C(F)(F)F)c(F)c3)nc2C)ccc1OCC(=O)O`, the “activity change, negative = inhibition” value was -11.7%. Same read-out and setting: the value for `C[C@]12CC[C@H]3[C@@H](CCC4=CC(=O)CC[C@@H]43)[C@@H]1CC[C@@H]2OC(=O)CCc1ccccc1` was -10.6%; that for `COc1ccc(C(=O)c2c(C)n(CCN3CCOCC3)c3ccccc23)cc1` was -10%; that for `CC(=O)[C@H]1CC[C@H]2[C@@H]3CC[C@H]4C[C@](C)(O)CC[C@]4(C)[C@H]3CC[C@]12C` was 3.84%.

In the case of `COc1ccc(Cc2nccc3cc(OC)c(OC)cc23)cc1OC`, the Potency entry is “inactive”. Consider `CCCC1CCCCN1` (stereo not given), for which the “activity change, negative = inhibition” value is 1.58%. As for `Cn1c(CCCC(=O)O)nc2cc(N(CCCl)CCCl)ccc21`, the Potency result is “inactive”. For the compound `Cc1ccc(S(=O)(=O)N[C@@H](CCCCN)C(=O)CCl)cc1`, the result was inactive. In the case of `Cc1sc2c(c1C)C(c1ccc(Cl)cc1)=N[C@@H](CC(=O)OC(C)(C)C)c1nnc(C)n1-2`, the “activity change, negative = inhibition” value was -23.4%. For the compound `COC[C@@H](NC(C)=O)C(=O)NCc1ccccc1`, the outcome was inactive. Consider `CNCC(O)c1ccc(O)cc1` (stereo not given), for which the Potency entry is “inactive”. Take `Oc1ccccc1-c1ccccc1`: the outcome was inactive. Consider `O=C(O)C(=O)c1cn(Cc2ccccc2)c2ccc(-c3ccc(OC(F)(F)F)cc3)cc12`, for which the Potency was 9.04 µM (active). Take `CCC1(C2=NCCN2)Cc2ccccc2O1` (stereo not given): the “activity change, negative = inhibition” value is -2.82%. As for `CCC(C(N)=O)N1CCCC1=O` (stereo not given), the result was inactive. For the compound `Oc1cccc2cccnc12`, the Potency result is “inactive”. `Cc1cccc(C)c1NC1=NCCCS1`: the Potency result is “inactive”. Consider `O=C1NCN(c2ccccc2)C12CCN(CC1COc3ccccc3O1)CC2` (stereo not given), for which the “activity change, negative = inhibition” value is -7.96%.

With `Fc1ccc(C(OCCN2CCN(CCCc3ccccc3)CC2)c2ccc(F)cc2)cc1`, the Potency entry is “inactive”. The same measure, in the same setting: the value for `C#CCN(C)[C@H](C)Cc1ccccc1` was “inactive”. In the case of `c1ccc2c(c1)OCC(C1=NCCN1)O2` (stereo not given), the “activity change, negative = inhibition” value was -10%. Consider `CC(C)=CC1C(C(=O)OCc2cccc(Oc3ccccc3)c2)C1(C)C` (stereo not given), for which the outcome was inactive. Regarding `C=C1C[C@@H]2[C@H](CC[C@]3(C)C(=O)CC[C@@H]23)[C@@]2(C)C=CC(=O)C=C12`, the Potency result was “inactive”. For the compound `C[C@H]1O[C@@H](O[C@H]2[C@@H](O)C[C@H](O[C@H]3[C@@H](O)C[C@H](O[C@H]4CC[C@@]5(C)[C@H](CC[C@@H]6[C@@H]5CC[C@]5(C)[C@@H](C7=CC(=O)OC7)CC[C@]65O)C4)O[C@@H]3C)O[C@@H]2C)C[C@H](O)[C@@H]1O`, the Potency result is “inactive”.

Take `Cc1cccc(C)c1NC(=O)CN1CCCC1=O`: the Potency result is “inactive”. For `CC(O)(CS(=O)(=O)c1ccc(F)cc1)C(=O)Nc1ccc(C#N)c(C(F)(F)F)c1` (stereo not given), the Potency entry was “inactive”. For the compound `NCC(CC(=O)O)c1ccc(Cl)cc1` (stereo not given), the Potency result was “inactive”.

`CC(CCc1ccccc1)NC(C)C(O)c1ccc(O)cc1` (stereo not given): the Potency result was “inactive”. Same read-out and setting: the value for `CNC(=O)c1ccc(N2C(=S)N(c3ccc(C#N)c(C(F)(F)F)c3)C(=O)C23CCC3)cc1F` was “inactive”; that for `CCCN1CCC[C@@H]2Cc3[nH]ncc3C[C@H]21` was “inactive”.

These data come from PubChem BioAssay (NCATS).
